For three compounds, Percent Effect results are on record in ChEMBL document CHEMBL3988442, “University of Dundee, Small-Polar-MMV Screening Library” (2021).

Experiment [1] has as its target T1, Aspartate--tRNA(Asp/Asn) ligase (Mycobacterium tuberculosis (strain ATCC 25618 / H37Rv)) (UniProt P9WFW3). Further: in the data most compounds retested in dose-response had high values.
T1 sequence (whole entry): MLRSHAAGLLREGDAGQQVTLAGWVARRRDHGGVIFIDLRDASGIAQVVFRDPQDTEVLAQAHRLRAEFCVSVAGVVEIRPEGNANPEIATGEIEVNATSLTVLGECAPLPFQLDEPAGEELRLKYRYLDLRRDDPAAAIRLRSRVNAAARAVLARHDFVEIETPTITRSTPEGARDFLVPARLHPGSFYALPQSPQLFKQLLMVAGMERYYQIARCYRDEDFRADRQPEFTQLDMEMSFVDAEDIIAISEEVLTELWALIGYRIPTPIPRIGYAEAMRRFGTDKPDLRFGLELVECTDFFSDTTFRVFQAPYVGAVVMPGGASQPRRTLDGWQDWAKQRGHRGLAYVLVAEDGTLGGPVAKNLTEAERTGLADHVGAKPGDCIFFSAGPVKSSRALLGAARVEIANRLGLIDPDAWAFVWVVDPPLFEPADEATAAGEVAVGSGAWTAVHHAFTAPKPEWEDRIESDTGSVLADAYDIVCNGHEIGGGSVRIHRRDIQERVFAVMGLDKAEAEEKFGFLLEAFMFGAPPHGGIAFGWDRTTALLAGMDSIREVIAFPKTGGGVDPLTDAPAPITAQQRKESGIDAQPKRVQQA
The experiment is described as follows: Assay for Asp RNA synthetase-1 from Mycobacterium tuberculosis. Format: functional. As to conditions: 30 µM. On the set-up: scale not given: direction of the effect not stated beside the values.

Experiment [2] deals with Shiga toxin 2 (Escherichia coli O157:H7) (UniProt P09385+P09386). The experiment is described as follows: E. coli 0.157:H7 Shiga Toxin SOP - stx2 screening assay. On the set-up: scale not given: direction of the effect not stated beside the values. As to conditions: 30 µM. The experiment is classed as functional.

Consider `O=C(c1csc(Br)c1)N1CCCC(n2ccnc2)C1` (stereo unspecified), for which the results for the Percent Effect in experiment [1] and in experiment [2] were -1.27% and -53.5%, respectively.
The corresponding values for `CCC(=O)N1CCc2[nH]cnc2C12CCN(C(=O)CCS(C)(=O)=O)CC2` are -0.836% and 9.19%.
The corresponding values for `Cc1csc(CNC(=O)NCC(O)c2cccc(Cl)c2)n1` (stereo unspecified) are 3.71% and -10.8%.
